M1 ag parental – nonselective activator or artifact in parental CHO-K1 cells; Fluo-8 calcium fluorescence; scaled to maximal ATP response, vehicle zero; activation, % at 3 µM; 360,000 tested, 0.48% active; AID 602248; in the data active = activation above about 15%;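 note: untransfected CHO-K1 host cells lacking M1 receptor as counterscreen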
CHO-K1 Ca antag – nonselective inhibitor or artifact in parental CHO-K1 cells; ATP-induced calcium, Fluo-8 fluorescence; inhibition, % at 3 µM; 360,000 tested, 0.6% active;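 active = inhibition above a per-plate cutoff, the plate's mean sample inhibition plus 3 SD, cut at about 24% in these data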;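 note: 0% = DMSO plus EC80 ATP and 100% = DMSO alone without ATP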
M1 PAM – positive allosteric modulators of human M1 muscarinic receptor; CHO-K1 hM1, Fluo-8 calcium fluorescence, ACh EC20; 0% = ACh EC20, 100% = maximal ACh; activation, % at 3 µM; P11229; AID 588819; 360,000 tested, 0.088% active; in the data active = activation above about 19%, passing the limit was not always enough
Target sequence (P11229 whole entry, looked up): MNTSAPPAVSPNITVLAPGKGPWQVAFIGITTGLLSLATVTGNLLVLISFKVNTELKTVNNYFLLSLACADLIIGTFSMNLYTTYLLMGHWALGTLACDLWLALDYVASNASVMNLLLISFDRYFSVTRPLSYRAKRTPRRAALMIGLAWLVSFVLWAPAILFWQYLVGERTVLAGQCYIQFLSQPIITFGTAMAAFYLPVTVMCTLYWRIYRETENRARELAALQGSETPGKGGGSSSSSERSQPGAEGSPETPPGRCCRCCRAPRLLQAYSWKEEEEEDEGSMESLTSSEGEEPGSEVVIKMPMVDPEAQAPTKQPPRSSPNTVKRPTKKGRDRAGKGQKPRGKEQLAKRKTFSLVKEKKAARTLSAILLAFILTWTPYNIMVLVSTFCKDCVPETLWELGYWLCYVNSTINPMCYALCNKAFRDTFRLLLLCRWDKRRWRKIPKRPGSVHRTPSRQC
M1 antag – human CHRM1 antagonism | P11229 | CHO-K1 hM1, Fluo-8 calcium fluorescence, ACh EC80 antagonist | inhibition, % at 3 µM | 360,000 tested, 1.3% active | AID 588852;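 active = percent inhibition above its own plate's cutoff, namely the mean of that plate's compound wells plus 3 SD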;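 note: peak over basal fluorescence ratio during 140 s after agonist addition; 0% = ACh EC80 plus DMSO and 100% = DMSO alone without agonist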
CHRM1 agonist – activates human CHRM1 receptor; 360,000 tested, 0.33% active; P11229; activation, % at 3 µM; AID 588814; CHO-K1 hM1, Fluo-8 calcium fluorescence, agonist mode; 0% DMSO, 100% acetylcholine EC100;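 active = activation above the run's mean compound activation plus 3 SD, cut at about 16% in these data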;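 note: peak over basal fluorescence ratio within a 140 s kinetic read after compound addition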
M1 PAM parental – counter-screen for M1 PAMs: effect in parental CHO-K1 cells | ATP EC20, Fluo-8 calcium fluorescence; 0% at ATP EC20, 100% at ATP max | activation, % at 3 µM | 360,000 tested, 0.02% active;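 active = activation above the run cutoff, the mean activation of all test compounds plus 3 SD, cut at about 40% in these data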;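 note: peak over basal fluorescence ratio in a 140 s read after ATP addition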
* marks the source's active call; other numbers are inactive results. Most compounds without a hit are left out; they make up all but 2.3% or so of the library.

SMILES	M1 ag parental	CHO-K1 Ca antag	M1 PAM	M1 antag	CHRM1 agonist	M1 PAM parental
O=C(NCc1ccccc1)c1cccc(NC(=O)C2CCCC2)c1	1	-4	7	-10	-2	6
c1ccc(NC2=NCCN2CCCC2CCCCC2)cc1	2	-10	-7	13	-13	5
O=C(NC(=S)NNC(=O)c1ccccc1O)c1ccc(F)cc1	30*	0	-9	2	33*	6
COCCN(CC1CCCN(C2Cc3ccccc3C2)C1)C(=O)CCC(N)=O (configuration not stated)	0	-10	-28	47*	-10	17
CN=C1NC(C)(C)C2CCC(C)(CC2)S1	2	-11	-29	39*	-9	16
O=C1C(CCCNC(=S)NCc2ccccc2)NC(=S)N1Cc1ccccc1 (configuration not stated)	19*	4	5	3	-11	16
CN(C)CCCC1(O)c2ccccc2C=Cc2ccccc21	0	10	-22	73*	-5	-4
COc1cc(OC)c(C2=NOC(C(=O)Nc3ccc4c(c3)OCO4)C2)cc1Cl (configuration not stated)	18*	0	-2	5	-3	2
CC12CN3CC(C)(CN(C1)C3c1ccc3c(c1)OCO3)C2O (configuration not stated)	5	100*	5	-15	0	-28
C=CC#CC[N+]1(CC#Cc2ccccc2)CCOCC1	-1	0	-3	-3	-13	3
CCC(C)N1CCNCC1 (configuration not stated)	0	25*	5	-9	-7	-14
O=C(CCC(F)(F)F)N1CCC(CO)(CCc2ccccc2)CC1	0	6	-5	-10	-1	-16
CCOC(=O)[C@@H]1[C@H]2COc3ccccc3[C@H]2N2C(=O)N(c3ccc(C(F)(F)F)cc3)C(=O)[C@]12C	5	-5	-20	34*	-2	4
Cc1nn(C(C)C(=O)NCc2ccco2)c(C)c1[N+](=O)[O-] (configuration not stated)	19*	-1	10	-11	2	15
CN(Cc1cn[nH]c1-c1ccc(-c2ccccc2)cc1)CC1CCOCC1	17*	-2	3	-9	-5	21
Nc1nc2c(Cl)ccc(Cl)c2s1	1	-11	9	-9	-7	12
CN(Cc1ccccc1)C(=O)c1ccc2nc([C@@H]3O[C@H](CO)[C@H](O)[C@H](O)[C@H]3O)[nH]c2c1	0	0	15	-16	3	-5
CC(C)Cc1ccc(C(C)C(=O)Nc2ccccc2O)cc1 (configuration not stated)	38*	46*	-17	69*	36*	-8
CCOC(=O)N1CCN(CC(O)COc2ccccc2C(C)C)CC1 (configuration not stated)	0	5	-5	-2	20*	-1
CCOC(=O)C1=C(COC(=O)COc2ccc(C(C)=O)cc2)NC(=O)NC1C (configuration not stated)	5	2	-2	-2	1	-15
CN(C)C(CNC(C(=O)Nc1ccc([N+](=O)[O-])cc1Br)c1ccccc1)c1ccccc1 (configuration not stated)	0	-4	-3	6	-7	-6
CNC(=O)COC(=O)c1c2c(nc3ccccc13)CCC2	1	4	2	12	-3	-10
CS(=O)(=O)N1CCN(c2ccccc2NC(=O)c2ccc3c(c2)OCCO3)CC1	19*	-6	3	-4	-5	6
CC1(C)CC(=O)c2c(O)cc(OCc3ccc(Br)cc3)cc2O1	2	-20	0	-3	-7	27
Cc1nc([N+](=O)[O-])c(N2CCN(C)CC2)n1Cc1ccccc1	0	11	-21	40*	-7	-5
SMILES	M1 ag parental	CHO-K1 Ca antag	M1 PAM	M1 antag	CHRM1 agonist	M1 PAM parental
Cc1ccccc1-n1nnnc1SCC(=O)Nc1ccc(N2CCN(C)CC2)cc1	0	-9	-17	7	-14	-9
O=C(Nc1ccc(F)cc1)NC1CCCCCCC1	9	-2	-3	1	0	2
Cc1ccc(NC(=O)N2CCC(=O)N2)cc1	1	-8	6	-4	-7	21
Cc1ccc(/C=C/C(=O)NCCCn2ccnc2)cc1	18*	16	-3	10	-12	8
COC(=O)c1cccc(NC(=O)NC(=O)c2ccc(Cl)cc2)c1	1	-17	8	-18	-1	25
CCOC(=O)C1=CCN(S(=O)(=O)c2ccccc2Cl)C1c1cccc(Br)c1 (configuration not stated)	0	17	-9	5	-9	10
CCCCn1c(N)c(N(CCOC)C(=O)c2cc(=O)[nH]c3ccccc23)c(=O)[nH]c1=O	1	-14	2	-8	-5	0
Cc1ccccc1NC(=O)Nc1ccc(C(F)(F)F)cc1	11	24*	-20	14	-5	-9
Cc1cc(C)n(C(=O)c2ccc([N+](=O)[O-])cc2Cl)n1	0	-3	11	-16	-5	13
CCOc1ccc(NC(=O)CCN2CCN(S(=O)(=O)c3cc(Cl)ccc3OC)CC2)cc1	4	-20	-3	-10	2	41*
CC(C)(C)C(=O)NC(=S)NNC(=O)C(c1ccccc1)c1ccccc1	107*	47*	-24	91*	114*	-32
N#Cc1cccc(NC(=O)CN2CCN(Cc3ccccc3)CC2)c1	1	-10	-5	16	-10	3
COc1ccc(S(=O)(=O)N2CCOCC2)cc1NC(=O)c1ccc(S(=O)(=O)N2CCCCC2)cc1	0	-15	6	-10	-8	-15
CCN(CC)c1ccc(/C=C2/C(=O)c3ccc(C(=O)O)cc3C2=O)cc1	62*	56*	-27	76*	186*	-10
Cc1cccc(CC(=O)NCCS(=O)(=O)N2CCN(c3cccc(Cl)c3)CC2)c1	4	-6	0	2	-1	1
CCOc1ccccc1N1CCN(C2=C(NS(=O)(=O)c3cccs3)C(=O)c3ccccc3C2=O)CC1	0	4	-23	60*	-6	12
Cc1oc(-c2ccc(Cl)cc2)nc1CN1CCCC(C(=O)NC2CC2)C1 (configuration not stated)	1	-11	-1	-2	-6	9
CCCCN(C(=O)C1CCC1)c1c(N)n(CCC)c(=O)[nH]c1=O	0	-9	0	3	-2	-8
